Here are results for seven molecules from PubChem BioAssay (NCATS).

The target in assay [1] is Lysosomal acid glucosylceramidase (Homo sapiens) (UniProt P04062). The assay can be described thus: Glucocerebrosidase-p2 (AID 348; in the data active = potency below about 10 µM; note: potency is the fitted concentration of half-maximal effect). To be noted: purified GBA, blue fluorogenic substrate, 40 min. An outline of the steps: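 Normal human glucocerebrosidase (0.2 nM) with blue fluorogenic substrate (80 uM final) in citrate/phosphate pH 5.9 with 10mM sodium taurocholate, 0.01% tween-20; 40 min RT, NaOH/glycine stop; fluorescence Ex 365/Em 440; AC50 from a titration from 0.6 nM upwards.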
Sequence of Lysosomal acid glucosylceramidase (Homo sapiens) (P04062 whole entry, looked up): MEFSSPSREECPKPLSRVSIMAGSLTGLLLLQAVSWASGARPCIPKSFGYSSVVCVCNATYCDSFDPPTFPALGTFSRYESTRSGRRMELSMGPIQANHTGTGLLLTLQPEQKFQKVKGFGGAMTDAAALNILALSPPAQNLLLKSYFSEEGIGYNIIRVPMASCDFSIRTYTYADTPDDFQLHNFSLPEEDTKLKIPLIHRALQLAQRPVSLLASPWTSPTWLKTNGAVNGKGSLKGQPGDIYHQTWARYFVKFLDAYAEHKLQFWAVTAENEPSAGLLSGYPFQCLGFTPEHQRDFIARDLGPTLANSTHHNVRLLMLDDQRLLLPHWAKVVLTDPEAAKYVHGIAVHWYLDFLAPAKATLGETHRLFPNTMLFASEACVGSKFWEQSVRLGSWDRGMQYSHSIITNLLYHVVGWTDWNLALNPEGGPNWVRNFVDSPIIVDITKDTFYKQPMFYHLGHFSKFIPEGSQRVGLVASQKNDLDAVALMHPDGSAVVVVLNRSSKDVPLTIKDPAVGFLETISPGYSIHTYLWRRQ

Assay [2] has as its target Cytochrome P450 1A2 (Homo sapiens) (UniProt P05177). The assay can be described thus: p450-cyp1a2 (AID 410; calls by dose curve; note: potency is the fitted concentration of half-maximal effect). To be noted: recombinant CYP1A2, luciferin-ME demethylation, luminescence; series mostly up to 11.4 µM. The essentials: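 Read-out is luminescence from luciferin produced by CYP1A2 demethylation of Luciferin-ME (100uM, at Km). Detection reagent stopped the 60 min NADPH-dependent reaction; signals were normalized to 57 uM furafylline.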

For assay [3], the target named is Glucocorticoid receptor (Homo sapiens) (UniProt P04150). The assay can be described thus: GR-GFP Redistribution (AID 450;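 active = compounds whose dose series gives a full or clear partial fitted curve of increased nuclear translocation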; note: potency is the fitted concentration of half-maximal effect). The conditions noted are these: U2OS GR-GFP nuclear translocation, laser cytometry, 2 h.
Sequence of Glucocorticoid receptor (Homo sapiens) (P04150 whole entry, looked up, the tested form may be a part): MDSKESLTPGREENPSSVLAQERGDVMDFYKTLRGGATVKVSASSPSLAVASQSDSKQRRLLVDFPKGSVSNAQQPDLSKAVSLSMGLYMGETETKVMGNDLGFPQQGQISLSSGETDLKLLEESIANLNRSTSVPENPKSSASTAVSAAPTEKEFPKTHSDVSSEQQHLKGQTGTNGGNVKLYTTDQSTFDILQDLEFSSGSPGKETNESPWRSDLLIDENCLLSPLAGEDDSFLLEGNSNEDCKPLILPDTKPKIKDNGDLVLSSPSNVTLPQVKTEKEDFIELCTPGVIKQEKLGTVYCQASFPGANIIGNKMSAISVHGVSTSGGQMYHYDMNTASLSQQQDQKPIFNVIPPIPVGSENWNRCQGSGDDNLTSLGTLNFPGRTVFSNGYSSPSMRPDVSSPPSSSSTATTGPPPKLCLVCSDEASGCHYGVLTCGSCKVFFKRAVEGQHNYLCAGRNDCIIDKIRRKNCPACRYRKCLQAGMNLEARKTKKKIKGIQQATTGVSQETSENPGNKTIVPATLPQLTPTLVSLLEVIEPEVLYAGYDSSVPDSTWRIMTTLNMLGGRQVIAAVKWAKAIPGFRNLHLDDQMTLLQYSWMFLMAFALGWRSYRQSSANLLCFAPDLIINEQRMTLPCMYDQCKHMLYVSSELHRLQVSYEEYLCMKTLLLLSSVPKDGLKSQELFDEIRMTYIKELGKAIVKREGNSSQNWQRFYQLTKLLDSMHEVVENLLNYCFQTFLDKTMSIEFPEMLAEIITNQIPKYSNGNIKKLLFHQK
Assay [4] shares this target. Kind of assay: GR-EFC Redistribution (AID 451; calls by dose curve; note: potency is the fitted concentration of half-maximal effect). The conditions noted are these: CHO-K1 GR-EFC translocation, beta-gal luminescence, 2 h. An outline of the steps: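 CHO-K1 cells expressing nuclear EA and GR-ED fragments of b-gal; compounds titrated up to 46 uM final, 2 h at 37 C. GR nuclear translocation read as complemented b-gal luminescence after 1 h RT detection.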

In assay [5] the target is Mitogen-activated protein kinase 10 (Mus musculus) (UniProt Q61831). Kind of assay: JNK3 AlphaScreen Assay (AID 530).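 Note: kinase came from lysate of stimulated human HepG2 cells; signal reports phosphorylation of biotinylated GST-cJun 1-79 at Ser73 with 10 µM ATP; % is set by controls: 0 for no effect and ±100 for the full control effect.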 The conditions noted are these: JNK3 lysate, c-Jun phosphorylation; series mostly up to 11.4 µM. An outline of the steps: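 HepG2 lysate (IL-1b/TNFa pre-activated) + biotin-GST-cJun 1-79 + anti-pSer73 cJun; cpd titration, 15 min RT; ATP 10 uM start; Tris pH 7.6, MgCl2, DTT, vanadate; beads in EDTA buffer; AlphaScreen.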

The target in assay [6] is Cytochrome P450 3A4 (Homo sapiens) (UniProt P08684). The assay can be described thus: qHTS Assay for Activators of Cytochrome P450 3A4 (AID 885; active = well fitted curve in the direction sought with a large enough effect; an effect the other way counts as inactive or inconclusive; note: nearly all actives have a fitted effect of over 65% in size). To be noted: recombinant CYP3A4, Luciferin-PPXE luminescence, 60 min; series mostly up to 11.4 µM. An outline of the steps: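 CYP3A4 activity: Luciferin-PPXE O-dealkylation, 25uM substrate, 200mM KPO4, RT throughout. Read-out is luciferase luminescence; higher values reflect activation.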
Sequence of Cytochrome P450 3A4 (Homo sapiens) (P08684 whole entry, looked up): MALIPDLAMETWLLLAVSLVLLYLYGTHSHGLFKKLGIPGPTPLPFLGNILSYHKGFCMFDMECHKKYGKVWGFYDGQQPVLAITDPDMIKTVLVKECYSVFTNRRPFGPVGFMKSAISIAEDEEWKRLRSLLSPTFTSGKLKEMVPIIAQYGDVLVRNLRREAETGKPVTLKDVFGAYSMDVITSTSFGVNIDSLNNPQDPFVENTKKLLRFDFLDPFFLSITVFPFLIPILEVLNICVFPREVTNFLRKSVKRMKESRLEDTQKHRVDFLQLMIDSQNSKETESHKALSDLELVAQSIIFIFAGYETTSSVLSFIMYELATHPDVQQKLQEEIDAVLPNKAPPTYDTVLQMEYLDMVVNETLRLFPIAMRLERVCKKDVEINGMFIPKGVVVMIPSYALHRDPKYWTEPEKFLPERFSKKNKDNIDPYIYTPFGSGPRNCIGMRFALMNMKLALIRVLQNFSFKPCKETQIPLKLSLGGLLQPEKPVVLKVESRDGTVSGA
A general note: Quantitative high-throughput screening tests each substance at several concentrations.

Assay [7] is described as follows: NFAT Signaling Pathway (AID 444).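 Note: carbachol stimulus at about its EC50 of 1 µM final; % is set by controls: 0 for no effect and ±100 for the full control effect.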 The conditions noted are these: Jurkat NFAT-bla M1, carbachol, beta-lactamase ratio, 5 h; at 7.69 µM (top of the series) unless noted. An outline of the steps: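 Jurkat cells with NFAT-driven β-lactamase reporter and co-expressed M1 receptor, stimulated with carbachol (final 1 uM, ~EC50), compound titration, 5 h at 37 °C. CCF4 loaded 1 h at RT; 460/530 nm ratio gave %activity and AC50.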

Assay [8] addresses 3',5'-cyclic-AMP phosphodiesterase 4B (Homo sapiens) (UniProt Q07343). The assay can be described thus: qHTS Assay for Inhibitors of PDE-IV (AID 607; active = well fitted activation curve with a large enough effect in the main read-out, with a control signal flat, not every such curve was filed as active; note: % of control where 0% means no effect). The conditions noted are these: HEK293 ACTOne CNG channel cells, membrane potential fluorescence; series mostly up to 22.9 µM. An outline of the steps:
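ACTOne HEK293 cells carry a modified cAMP-gated CNG channel and express endogenous PDE4; plated 1000 cells/well, compounds up to 22.9 uM final. Membrane-potential dye fluorescence (ex 535/em 590) was read; parental cells received 10 uM forskolin + 100 uM RO 20-1724.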

The nature of assay [9]: Stat Signaling Pathway (AID 446).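 Note: ME-180 cervical cancer cells given 40 pM IL-6 alongside compound; SIE-controlled beta-lactamase reporter measured as 460/530 nm FRET emission ratio; % is set by controls: 0 for no effect and ±100 for the full control effect.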 The conditions noted are these: ME-180 SIE beta-lactamase reporter, IL-6 stimulated, 5 h; at 7.69 µM (top of the series) unless noted. An outline of the steps: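 Compound effects on IL-6-induced STAT reporter activity were measured in ME-180 cells. After overnight culture, cells were co-treated with 40 pM IL-6 for 5 hrs before beta-lactamase substrate loading at room temperature.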

Assay [10] is described as follows: qHTS Assay for Identification of Small Molecule Agonists for Hypoxia Response Element Signaling Pathway (AID 914; active = well fitted activation curve with a large enough effect in the signal ratio, with a control signal flat, not every such curve was filed as active; the % refers to the signal ratio; note: potency is the fitted concentration of half-maximal effect; for activation: % of control where 0% means no effect). The conditions noted are these: ME-180 (cervical carcinoma) HRE-bla reporter, beta-lactamase ratio, CoCl2, 17 h; activation: hits give high values. The essentials: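 HRE-bla ME-180 cells, overnight plating in Opti-MEM with 0.5% dialyzed FBS; cpd titration + EC50 CoCl2, 17 h, 37 degrees Celsius; CCF4 2.5 h RT; 460/530 nm ratio; AC50.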

Assay [11] addresses Cytochrome P450 2C9 (Homo sapiens) (UniProt P11712). The assay can be described thus: qHTS Assay for Inhibitors and Substrates of Cytochrome P450 2C9 (AID 883; active = well fitted curve in the direction sought with a large enough effect; an effect the other way counts as inactive or inconclusive; note: potency is the fitted concentration of half-maximal effect; nearly all actives have a fitted effect of over 60% in size). The conditions noted are these: recombinant CYP2C9, luciferin-H luminescence, 60 min; series mostly up to 11.4 µM. The essentials:
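Human CYP2C9 (10nM) with Luciferin-H at 100uM (its KM) in 25mM KPO4; compound preincubated 10 min at 37C, then NADPH regeneration for 60 min at 37C. Luciferin read by luminescence after detection reagent; normalized to 57uM sulphaphenazole as full inhibition.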

The target of assay [12] is Cytochrome P450 2C19 (Homo sapiens) (UniProt P33261). Kind of assay: qHTS Assay for Inhibitors and Substrates of Cytochrome P450 2C19 (AID 899; active = well fitted curve in the direction sought with a large enough effect; an effect the other way counts as inactive or inconclusive; note: potency is the fitted concentration of half-maximal effect; nearly all actives have a fitted effect of over 60% in size). The conditions noted are these: recombinant CYP2C19, luciferin-H EGE luminescence; series mostly up to 11.4 µM. An outline of the steps: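 5 nM human CYP2C19 with 10uM Luciferin-H EGE (at KM) in 50mM KPO4, compound preincubated 10 min at 37C, then NADPH regeneration for 60 min at 37C. Luciferin read by luminescence after detection reagent; normalized to 57uM ketoconazole as full inhibition.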
Sequence of Cytochrome P450 2C19 (Homo sapiens) (P33261 whole entry, looked up): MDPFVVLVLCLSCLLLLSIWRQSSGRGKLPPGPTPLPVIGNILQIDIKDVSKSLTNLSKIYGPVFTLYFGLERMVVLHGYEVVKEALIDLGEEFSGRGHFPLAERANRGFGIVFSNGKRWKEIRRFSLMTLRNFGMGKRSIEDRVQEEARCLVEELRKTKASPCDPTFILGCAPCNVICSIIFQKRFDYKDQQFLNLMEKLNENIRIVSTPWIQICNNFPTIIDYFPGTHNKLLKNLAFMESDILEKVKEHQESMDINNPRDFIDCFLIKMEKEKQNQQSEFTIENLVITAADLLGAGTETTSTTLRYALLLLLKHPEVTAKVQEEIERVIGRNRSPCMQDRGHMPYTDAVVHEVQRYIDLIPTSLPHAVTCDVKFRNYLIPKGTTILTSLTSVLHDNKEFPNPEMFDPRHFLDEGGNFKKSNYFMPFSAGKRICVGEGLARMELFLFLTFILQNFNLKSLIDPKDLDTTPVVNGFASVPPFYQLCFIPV

The target in assay [13] is Cytochrome P450 3A4 (Homo sapiens) (UniProt P08684). Kind of assay: qHTS Assay for Inhibitors and Substrates of Cytochrome P450 3A4 (AID 884; active = well fitted curve in the direction sought with a large enough effect; an effect the other way counts as inactive or inconclusive; note: potency is the fitted concentration of half-maximal effect; nearly all actives have a fitted effect of over 50% in size). To be noted: recombinant CYP3A4, Luciferin-PPXE luminescence; series mostly up to 57.1 µM. The essentials: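 Luminescent readout of luciferin produced by CYP3A4 (20 nM) dealkylation of Luciferin-PPXE, 25 uM (its KM). NADPH-driven reaction ran 60 min at RT after 10 min compound preincubation; data scaled to 57 uM ketoconazole as 100% inhibition.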

The target in assay [14] is Cytochrome P450 2D6 (Homo sapiens) (UniProt P10635). Kind of assay: qHTS Assay for Inhibitors and Substrates of Cytochrome P450 2D6 (AID 891; active = well fitted curve in the direction sought with a large enough effect; an effect the other way counts as inactive or inconclusive; note: potency is the fitted concentration of half-maximal effect; nearly all actives have a fitted effect of over 60% in size). To be noted: recombinant CYP2D6, luciferin-ME EGE luminescence; series mostly up to 11.4 µM. The essentials: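 Luminescent read-out of luciferin formed by 5 nM human CYP2D6 demethylating 30 uM Luciferin-ME EGE (Km level) over 60 min at room temperature after NADPH regeneration addition. Data normalized to full inhibition by 1.43 uM quinidine.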
Sequence of Cytochrome P450 2D6 (Homo sapiens) (P10635 whole entry, looked up): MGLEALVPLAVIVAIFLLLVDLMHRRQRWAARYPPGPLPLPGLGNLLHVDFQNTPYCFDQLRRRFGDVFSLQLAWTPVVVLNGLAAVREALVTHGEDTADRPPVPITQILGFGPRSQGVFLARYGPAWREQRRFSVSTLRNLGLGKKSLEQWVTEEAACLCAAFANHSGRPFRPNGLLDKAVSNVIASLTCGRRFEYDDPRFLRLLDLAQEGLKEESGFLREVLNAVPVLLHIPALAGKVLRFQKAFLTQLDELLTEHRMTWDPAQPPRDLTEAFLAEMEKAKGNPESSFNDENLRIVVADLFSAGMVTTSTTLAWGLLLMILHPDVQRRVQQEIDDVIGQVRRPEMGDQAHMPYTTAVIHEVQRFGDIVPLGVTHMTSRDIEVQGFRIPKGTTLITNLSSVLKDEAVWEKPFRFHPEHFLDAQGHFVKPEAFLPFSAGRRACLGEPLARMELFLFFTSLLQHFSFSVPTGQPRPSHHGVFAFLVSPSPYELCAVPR

Molecules are shown by their SMILES. Unmarked numbers belong to inactive results. Results filed as inconclusive are left out. Activity calls are given as the source filed them. Unless noted, calls come from the whole dose curve; as a rule, active = well fitted curve in either direction with a large enough effect (not every such curve was filed as active); inconclusive = small, poorly fitted or top-dose-only effect, or another doubt; inactive = flat fitted curve, though single readings scatter.

Sequence of 3',5'-cyclic-AMP phosphodiesterase 4B (Homo sapiens) (Q07343 whole entry, looked up): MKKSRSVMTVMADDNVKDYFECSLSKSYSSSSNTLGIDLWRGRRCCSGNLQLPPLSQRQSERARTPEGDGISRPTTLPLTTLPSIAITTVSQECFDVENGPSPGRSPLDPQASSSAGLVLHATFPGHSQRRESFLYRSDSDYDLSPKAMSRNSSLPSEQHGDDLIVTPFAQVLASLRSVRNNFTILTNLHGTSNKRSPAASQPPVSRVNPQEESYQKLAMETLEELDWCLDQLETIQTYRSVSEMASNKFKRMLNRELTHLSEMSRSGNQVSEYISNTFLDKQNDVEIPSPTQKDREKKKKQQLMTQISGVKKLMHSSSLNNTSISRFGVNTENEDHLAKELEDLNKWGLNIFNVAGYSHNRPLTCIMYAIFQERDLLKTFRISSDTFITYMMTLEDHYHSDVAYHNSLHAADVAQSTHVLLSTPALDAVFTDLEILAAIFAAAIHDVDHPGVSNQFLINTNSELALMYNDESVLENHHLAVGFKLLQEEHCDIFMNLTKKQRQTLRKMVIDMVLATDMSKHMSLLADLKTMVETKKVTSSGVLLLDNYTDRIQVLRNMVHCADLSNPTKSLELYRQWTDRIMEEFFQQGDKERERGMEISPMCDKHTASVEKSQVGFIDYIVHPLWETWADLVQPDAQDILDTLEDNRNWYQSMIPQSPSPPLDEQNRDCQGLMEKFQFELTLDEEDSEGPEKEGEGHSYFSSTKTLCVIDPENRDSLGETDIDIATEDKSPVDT
Sequence of Cytochrome P450 1A2 (Homo sapiens) (P05177 whole entry, looked up): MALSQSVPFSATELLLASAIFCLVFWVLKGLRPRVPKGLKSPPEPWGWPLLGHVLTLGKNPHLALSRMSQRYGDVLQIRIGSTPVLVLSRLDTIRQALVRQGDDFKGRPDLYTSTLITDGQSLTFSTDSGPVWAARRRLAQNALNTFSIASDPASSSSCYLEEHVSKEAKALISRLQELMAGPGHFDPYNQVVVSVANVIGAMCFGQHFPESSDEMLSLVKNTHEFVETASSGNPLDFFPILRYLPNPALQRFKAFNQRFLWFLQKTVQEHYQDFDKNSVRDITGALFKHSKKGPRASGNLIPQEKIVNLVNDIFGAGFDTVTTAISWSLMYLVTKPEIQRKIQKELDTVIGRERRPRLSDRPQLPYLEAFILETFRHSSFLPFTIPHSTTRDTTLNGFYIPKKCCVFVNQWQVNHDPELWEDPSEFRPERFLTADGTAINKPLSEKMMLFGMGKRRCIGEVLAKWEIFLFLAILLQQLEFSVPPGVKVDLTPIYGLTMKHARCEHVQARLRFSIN
Sequence of Cytochrome P450 2C9 (Homo sapiens) (P11712 whole entry, looked up): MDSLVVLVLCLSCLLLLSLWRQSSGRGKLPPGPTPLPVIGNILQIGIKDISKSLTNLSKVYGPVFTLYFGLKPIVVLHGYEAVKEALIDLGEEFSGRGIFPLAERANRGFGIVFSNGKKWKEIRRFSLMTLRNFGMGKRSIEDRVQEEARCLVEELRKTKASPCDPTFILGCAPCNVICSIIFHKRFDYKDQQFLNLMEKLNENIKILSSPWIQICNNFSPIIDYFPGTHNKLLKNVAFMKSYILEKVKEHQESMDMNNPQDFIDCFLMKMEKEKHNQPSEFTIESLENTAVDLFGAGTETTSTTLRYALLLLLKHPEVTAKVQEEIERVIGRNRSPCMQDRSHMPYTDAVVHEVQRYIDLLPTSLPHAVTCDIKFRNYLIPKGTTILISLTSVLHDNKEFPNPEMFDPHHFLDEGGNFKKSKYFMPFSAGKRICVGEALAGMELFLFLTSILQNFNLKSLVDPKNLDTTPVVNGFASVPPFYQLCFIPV

`Cc1cccc(CNc2nc(-c3cccnc3)nc3ccccc23)c1`: the Potency in [1] is greater than 11.4 µM; in assay [2], 0.631 µM (active); in [3] it was greater than 46 µM; in assay [4], greater than 46 µM. The Potency result in [5] and in assay [6] was “inactive” in each case.
Regarding `Cc1c(O)c(Br)c(C)c(O)c1Br` (tested in a mixture with another compound), the Potency in assay [1] was greater than 11.4 µM; in [3], greater than 46 µM; in [4], greater than 9.22 µM. For the same molecule, in assay [7], the activity change, negative = inhibition was -77.8% (active). Also, the Potency entry in assay [5] and in [8] was “inactive” throughout.
With `Cc1cccc(Cl)c1NC[C@H](O)CN1CCN(C)CC1`, the Potency is greater than 11.4 µM in assay [1], greater than 46 µM in assay [3] and greater than 9.22 µM in assay [4]. Moreover, in assay [7], the activity change, negative = inhibition was -10.1%. The activity, negative = inhibition in assay [9] is 6.35%. Moreover, the Potency result in assay [5] and in assay [8] was “inactive” in each case.
As for `O=c1c(-c2cc(F)cc(F)c2)nc2cnc(N3CCNCC3)nc2n1CCc1ccccc1`, the Potency is greater than 11.4 µM in [1]; 20 µM (active) in assay [2]; greater than 9.22 µM in assay [3]; greater than 46 µM in assay [4]; 3.16 µM (active) in assay [10]. In addition, the Potency result in [8] was “inactive”.
Turning to `O=C1/C(=C/c2ccccc2)[C@@H](NC2CCCCC2)c2ccccc21`, the Potency in assay [1] is greater than 11.4 µM; in [2] it was 1 µM (active); in assay [4], greater than 9.22 µM; in assay [11], 3.98 µM (active); in [12], 1.26 µM (active). Also, the Potency result in assay [5], in assay [8] and in assay [6] was “inactive” each time.
On to `CCNc1ncc2nc(CCc3ccccc3)c(=O)n(-c3ccc(OC)cc3)c2n1`, for which the Potency in assay [1] is greater than 11.4 µM; in assay [3] it was greater than 9.22 µM; in [4] it was greater than 46 µM; in assay [13] it was 6.31 µM (active); in assay [14], 0.251 µM (active). Further, the activity change, negative = inhibition in assay [7] is -12.3%. Further, the activity, negative = inhibition in assay [9] is -3.89%. The Potency result in assay [5] and in assay [6] was “inactive” throughout. Further, in [10], the activation was -1.93%.
On to `O=C(O)c1c(-c2nccc3ccccc23)[nH]c(-c2ccccc2)c1S(=O)(=O)O`, for which the Potency in [1] is greater than 11.4 µM; in assay [3], greater than 46 µM; in assay [4], greater than 9.22 µM. Besides, in [7], the activity change, negative = inhibition was 12%. Further, in assay [9], the activity, negative = inhibition was -1.38%. The Potency entry in assay [5] and in assay [8] was “inactive” throughout.
